FMDV inh: foot and mouth disease virus antiviral activity; FMDV antiviral cell-based qHTS; Potency, µM (doses to about 57.9 µM), actives largely listed as inhibitors; AID 1159524; 410,000 tested, 1.2% active; calls by dose curve; tested in HEK293T cells; further: read-out not given here; nearly all actives have a fitted effect of over 45% in size
Lassa entry inh: blocks Lassa virus binding to or entry into cells; Lassa virus pseudotype entry inhibition, cell reporter; 300,000 tested, 1.2% active; Potency, µM (doses to about 37.9 µM), hits mostly inhibitors; calls by dose curve; tested in HEK293 cells; further: nearly all actives have a fitted effect of over 50% in size
HCMV antiviral: human cytomegalovirus inhibition; HFF cells, HCMV-luciferase reporter, 72 h; hits give low values; activity change, negative = inhibition, % at 57.5 µM; 410,000 tested, 4.5% active; AID 1259415; in the data active means activity change below about -60%; inconclusive means no clear call, values can overlap the other calls; inactive means above about -39%
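Cell-based, HFFs, 1000 cells/well, 16 h 37C; cpds in DMSO + HCMV-luc, MOI 1 PFU/cell; 72 h 37C; OneGlo luminescence after 5 min RT; norm. to buffer vs Salinomycin 10uM.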
MARV entry inh: Marburg virus entry inhibition | Marburg virus pseudotyped entry inhibition, cell reporter | Potency, µM (top dose mostly 37.8 µM), actives largely listed as inhibitors | 300,000 tested, 1.8% active | AID 540276; calls by dose curve; tested in HEK293 cells
A number is an active result; i = inactive; ? = inconclusive; nt = no result given; ! = not active in a repeat. Shown are actives, neighbours in structure and some others; about 6.2% of the full set was active somewhere.

SMILES	FMDV inh	Lassa entry inh	HCMV antiviral	MARV entry inh
CN(C)CCCN(C(=O)c1ccc(C(=O)c2ccccc2)cc1)c1nc2cc3c(cc2s1)OCO3	?	11µM	?	16µM
CC=COC(=O)N[C@@H](c1ccccc1)[C@]1(C(C)=O)CCCC1=O	nt	?	nt	i
CCOCCCNC(=O)c1cc(Sc2ccc(C)cc2)nc2ccccc12	?	?	-60	?
COc1ccc(CNCCCSc2ncccn2)cc1OC	i	nt	i	nt
O=C(OCC(=O)N1CCCCCC1)c1ccc[nH]c1=O	i	nt	-60	nt
Cc1cc(C)c2cc(C#N)c(SCC(=O)Nc3cc(C)on3)nc2c1	i	nt	-61	i
CN(C)CCCN1C(=O)C(O)=C(C(=O)c2cc3ccccc3o2)[C@@H]1c1ccccc1	nt	nt	nt	i
Cc1ccccc1C(=O)O/N=C/c1c(N2CCOCC2)n(C)c2ccccc12	?	i	-99	?
C=CCN1C[C@H](C)N(C(c2ccc(C(=O)N(CC)CC)cc2)c2cccc(OC)c2)CC1C (some centres not stated)	nt	nt	-65	nt
CC(=O)C1(O)C(C)CC2C3CCC4CC(O)CCC4(C)C3=CCC21C (configuration not stated)	nt	i	i	i
CCCC(C)C1(CC)C(=O)NC(=Nc2ccccc2OC)NC1=O (configuration not stated)	i	i	i	i
CN(C)CCCN(C(=O)c1cc(-c2cccs2)nc2ccccc12)c1nc2c(F)cccc2s1	i	?	i	11µM
O=C(CCc1ccccc1)NCC1(c2ccccc2)CCCC1	i	?	i	5.6µM
Cc1cccc(C(=O)NC2CCN(S(=O)(=O)c3cccc(F)c3)CC2)c1	i	nt	-60	nt
O=C(Nc1ccc(N2CCN(c3ncccc3C(F)(F)F)CC2)nc1)c1cccs1	13µM	11µM	-86	13µM
C[C@H]1[C@@H](NS(=O)(=O)Cc2ccccc2)CC[C@@]23CCCN2C(=O)CCC[C@@H]13	nt	nt	i	nt
COc1cc(NC(=O)COCc2cc(-c3ccc4c(c3)OCO4)on2)c(OC)cc1Cl	i	i	i	nt
Cc1cccc(-n2c(N)cc(=O)nc2SCC(=O)Nc2cc(C)on2)c1	i	i	i	i
CC(C)CC1Nc2ncnc(N3CCOCC3)c2N(Cc2ccc(Cl)cc2)C1=O (configuration not stated)	i	nt	-101!	nt
Cc1ccc(C(=O)NC(=S)Nc2ccc(NC(=O)c3cccs3)cc2)cc1[N+](=O)[O-]	?	i	-78.3	i
Fc1cccc(/C=N/Nc2ccc3ccccc3n2)c1	i	?	i	6.3µM
Cc1nc2ncccn2c1-c1csc(NCc2ccco2)n1	35µM	i	i	i
Cc1ccc(Oc2ccc(OCC(=O)NC(CC(C)C)C(=O)O)cc2)cc1 (configuration not stated)	i	i	-64.9	?
C[C@H](NC(=O)[C@@H]1CCCN1C(=O)OC(C)(C)C)c1ccccc1	i	nt	i	nt
C/C(=N\Nc1nc2ccccc2[nH]1)c1ccc(N2CCOCC2)cc1	i	10µM	i	?
SMILES	FMDV inh	Lassa entry inh	HCMV antiviral	MARV entry inh
CCOc1ccc(Nc2ncnc3c2c(-c2ccccc2)cn3-c2cccc(C)c2)cc1	i	i	i	nt
CN(C(=O)Oc1ccc([N+](=O)[O-])cc1)c1ccccc1	i	i	?	?
Cc1cc(=O)c2c(O)cc(O)c(C)c2o1	i	nt	nt	nt
COc1ccc(CNCCC(c2ccccc2)c2ccc3c(c2)OCO3)cc1 (configuration not stated)	i	?	i	?
COc1cccc(Nc2ncnc3ccccc23)c1	nt	i	i	i
CC1CCCN(C(=O)c2cc3ccc4cccnc4c3[nH]2)C1 (configuration not stated)	14µM	i	-81	nt
O=C(CC(c1ccccc1)c1cc(Br)ccc1O)NCCN1CCOCC1 (configuration not stated)	i	i	i	?
CCOP(=O)(c1ccc(N(C)C)cc1)C(O)c1ccccc1 (configuration not stated)	i	i	-83	?
CCC(C)c1ccc(S(=O)(=O)N2CCN(C(C)C(=O)NC3CCCC3)CC2)cc1 (configuration not stated)	i	2.8µM	?	i
CCNC(=S)N/N=C(\C)c1ccc2ccccc2c1OC(F)F	i	?	i	?
O=C1N(Cc2cccc(Cl)c2)C[C@@H]2C[C@@H](c3cccn3-c3ccccn3)N3CCC[C@@]123	i	?	i	?
O=C(CC(c1ccccc1)c1cc(Br)ccc1O)NCC1(c2ccccc2)CCCC1 (configuration not stated)	?	?	-105	?
CCCn1c(N)c(C(=O)CN(C)CC(=O)Nc2ccccc2CC)c(=O)[nH]c1=O	i	nt	-103	nt
CCCCS(=O)(=O)N1CCN(C(=N)N[N+](=O)[O-])CC1	i	i	-62.4	i
Cc1nc2sccn2c1-c1csc(NCc2ccccc2)n1	nt	i	-72	?
Cc1cc(NC(=O)CSc2nc(=O)cc(N)n2-c2ccc(Cl)cc2)no1	i	i	-64	i
COc1ccccc1C(CC(=O)Nc1ccc(C)c(C)c1)c1ccc(OC(C)C)cc1 (configuration not stated)	i	i	-61	?
CCN(CC)c1ccc(/C=C2\SC(=O)N(C(C)C)C2=O)o1	i	?	nt	11µM
Cc1nc2ncccn2c1-c1csc(Nc2ccccc2)n1	?	i	i	?
CSCc1ccc(C(=O)N2CCC(N3CCC(C(=O)NC(C)C)CC3)CC2)o1	i	i	-64.3	i
O=C1C(=O)N(Cc2cccnc2)[C@@H](c2ccccn2)/C1=C(/O)c1ccc(F)cc1	nt	nt	nt	i
O=C(CSc1ncnc2c1nnn2Cc1ccc(F)cc1)NCC1CCCO1 (configuration not stated)	35µM	nt	i	nt
CCOC(=O)Cn1cnc2c(nnn2-c2ccc(C)cc2)c1=O	i	i	-74	i
COc1cccc(-c2cc(C(=O)Nc3cccc(O)c3)no2)c1	i	6.51µM	i	4.61µM
Cc1[nH]c2ccccc2c1CCNC(=O)c1ccc2c(c1[N+](=O)[O-])C(=O)c1ccccc1C2=O	i	?	-75	?
SMILES	FMDV inh	Lassa entry inh	HCMV antiviral	MARV entry inh
Cc1ccc2cc(CCNC(=O)CC(C)C)c(=O)[nH]c2c1	i	nt	-67.5	nt
COc1ccc(Nc2nc(N)nc(N)c2S(=O)(=O)c2ccccc2)cc1	i	i	i	?
COc1cc(/C(C)=N/NC(=S)NC(C)C)cc(OC)c1OC	i	i	-102.3	?
Cc1cc(NC(=O)CCc2ccc(-c3ccccc3)o2)no1	i	?	-102	?
CCOc1ccccc1CNCc1c(C(=O)O)c(C)n(Cc2ccc(Cl)cc2)c1C	i	?	i	i
Cc1cccc2sc(N(CCCN(C)C)C(=O)COc3ccccc3)nc12	i	i	i	nt
O=C(Nc1ccc(N2CCN(c3ccc(C(F)(F)F)cn3)CC2)nc1)c1cccs1	?	i	?	i
Cc1cccc(N2CCN(C(=O)CCn3c(=O)c4cccn4c4cccnc43)CC2)c1C	i	i	i	nt
O=[N+]([O-])c1ccc2c(c1)C(N1CCOCC1)/C(=C/COc1ccc3ccccc3c1Br)O2 (configuration not stated)	?	?	i	12.6µM
O=C(NCc1ccccn1)c1cc(-c2ccccc2Cl)nc2ccccc12	i	i	i	i

Source: PubChem
